An excerpt weighted towards active compounds, which were near 7.1% of everything screened.
Pyk2 oligo antag = antagonists of Pyk2 self-association, primary screen, Q293 cells, FERM NanoBiT luminescence, HTS. Protein-tyrosine kinase 2-beta (Homo sapiens), Q14289. stronger effect = lower value. z-score (the deposit names both 25 µM and 10 µM). 99,000 compounds, 0.83% hits. AID 1347419, 2020;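 active = Z-score of -3 or lower, scaled per plate to the spread of control and sample wells; inactive = z-score above -3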;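 also: negative z-score means lost luminescence so less FERM oligomerization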
M1 antag = antagonists of rat M1 muscarinic receptor | Muscarinic acetylcholine receptor M1 (Rattus norvegicus), P08482 | CHO-M1 cells, Fluo-4 calcium, ACh EC80 antagonist mode; stronger effect = lower value | B-score at 10 µM | 64,000 compounds, 3.4% hits | AID 628, 2007;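 active = calcium fluorescence response, raw or row-and-column corrected B-score, differing from the plate sample mean either way at a set confidence level, mostly lower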
Target sequence (P08482 whole entry, looked up): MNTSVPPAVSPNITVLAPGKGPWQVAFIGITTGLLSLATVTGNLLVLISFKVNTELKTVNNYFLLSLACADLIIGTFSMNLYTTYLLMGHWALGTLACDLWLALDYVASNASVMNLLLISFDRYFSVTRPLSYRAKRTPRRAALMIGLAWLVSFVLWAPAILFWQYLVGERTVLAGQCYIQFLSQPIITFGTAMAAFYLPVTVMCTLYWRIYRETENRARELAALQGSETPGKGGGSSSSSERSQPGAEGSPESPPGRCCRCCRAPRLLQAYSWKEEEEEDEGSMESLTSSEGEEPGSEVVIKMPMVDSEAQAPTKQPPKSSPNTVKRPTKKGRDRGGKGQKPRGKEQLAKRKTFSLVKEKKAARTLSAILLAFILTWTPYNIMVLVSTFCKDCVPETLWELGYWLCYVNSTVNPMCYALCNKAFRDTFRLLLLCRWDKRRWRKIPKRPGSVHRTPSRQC
M1 ag = M1 muscarinic receptor agonists, primary screen, CHO-M1 cells, Fluo-4 calcium, agonist mode | Muscarinic acetylcholine receptor M1 | 64,000 compounds, 3% hits | Fluo-4 calcium fluorescence; stronger effect = higher value | AID 626, 2007 | B-score at 10 µM;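 active = fluorescence rise, raw or as B-score row- and column-corrected plate score, outside the 99.7% band of its plate's samples, either direction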
Cav32 inh = Cav3.2 calcium influx blockers – cell-based, Fluo-4 calcium fluorescence, FDSS, MLSMR library, primary screen; Voltage-dependent T-type calcium channel subunit alpha-1H (Homo sapiens), O95180; Cav3.2-expressing cells; stronger effect = lower value; B-score at 10 µM; 100,000 compounds, 4% hits; AID 449739, 2010;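 active = single-dose well whose peak fluorescence ratio is a statistical outlier from its plate by either plate-standardised score or position-corrected B-score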
The depositor's hits bear a star; . = no result given.

SMILES	Pyk2 oligo antag	M1 antag	M1 ag	Cav32 inh
N#Cc1nc(COc2ccc(F)cc2)oc1N1CCN(Cc2ccccc2)CC1	1.6	0.11	0.019	.
Cc1ccccc1NC(=O)c1sc2nc3c(c(-c4ccco4)c2c1N)CCCC3	0.23	.	.	-4.2*
c1ccc(Cn2cc(CNc3ccccc3)nn2)cc1	.	.	.	-0.6
O=C(NC1CC1)C1=C[C@@H](C2CCCCC2)C[C@@H](OCCCCO)O1	.	.	.	1.9
CC(C)C(O)(C#CCN1CCCCC1)c1ccccc1 (centres undefined)	2.8	.	.	0.6
NC(=O)c1cc2ccc(O)cc2oc1=NCc1ccccc1	-1.1	.	.	-7.6*
CCN(CCCNC(=O)CCc1nc(-c2ccc(C)cc2)no1)c1cccc(C)c1	1.4	-0.55	-0.018	-8.1*
Cc1ccc(C2=NN3C(C(=O)c4ccccc4)Oc4ccccc4C3C2)cc1 (centres undefined)	-0.84	.	.	-7.3*
O=S(=O)(c1ccc(Cl)cc1)N1CCCC1c1nc2ccccc2s1 (centres undefined)	1.6	.	.	-4.5*
CCCC(C)NC(=O)c1ccc2[nH]c3c(c2c1)CC(C)CC3 (centres undefined)	-0.85	.	.	-5*
O=C(CSc1nnc(Cn2nnc3ccccc32)o1)Nc1ccc(Cl)cc1	-0.18	.	.	0.054
FC(F)(F)c1nc(-c2cccs2)ncc1-c1nnnn1-c1ccc(Cl)cc1	-3.1*	.	.	-4.2
O=C1c2ccccc2C(Nc2ccc3c(c2)OCCO3)N1Cc1ccccc1 (centres undefined)	.	0.53	-0.35	-6.2*
Cc1ccccc1C(=O)NNC(=S)NC(=O)COc1ccccc1	1.9	.	.	-3.3
Cc1ccc(C(C(=O)NCc2ccco2)N(C(=O)Cn2nnc3ccccc32)c2ccccc2)o1 (centres undefined)	-1	-1.2	-0.73	.
O=Nc1c(O)n(Cc2cccc(Cl)c2)c2ccccc12	-2	.	.	-4.4*
O=S(=O)(NC1CCCC1)c1cccc(S(=O)(=O)N2CCC(n3nnc4ccccc43)CC2)c1	-0.6	-0.17	1.2	.
COc1cccc(-c2nc(CS(=O)(=O)CC(=O)NC3CCCc4ccccc43)c(C)o2)c1 (centres undefined)	.	.	.	-6.8*
CCn1c(SCC(=O)Nc2ccc(C(=O)OC)cc2)nc2cccnc21	0.09	.	.	-0.27
CCN(CCCNC(=O)C1CCC(=O)N1Cc1ccc(C)cc1)c1cccc(C)c1 (centres undefined)	1.7	-0.11	0.68	-3.4*
C=CCn1c(SCc2c(C(=O)OC)sc(N)c2C(=O)OC)nnc1-c1ccc(Br)cc1	-0.85	.	.	-4.6*
Cc1ccc(CN(C(=O)Cn2nnc3ccccc32)C(C(=O)NCc2ccco2)c2ccc(C)o2)cc1 (centres undefined)	-2.2	.	.	-0.71
O=C(COc1ccc(/C=N/NS(=O)(=O)c2ccccc2)cc1)Nc1ccc(F)cc1	1.7	.	.	-6*
COc1ccc(C2C(C(=O)Nc3cccnc3)=C(C)Nc3nc(-c4cccs4)nn32)cc1OC (centres undefined)	.	-0.2	-0.55	0.55
CN(Cc1ccccc1)S(=O)(=O)c1ccc(NS(=O)(=O)Cc2ccccc2)cc1	-1.2	.	.	-3.8*
SMILES	Pyk2 oligo antag	M1 antag	M1 ag	Cav32 inh
CC(=O)OC1COC(OC2C(O)C(C)OC(OC3C(OC4CCC5(C)C(CCC6(C)C5CC=C5C7CC(C)(C)CCC7(C(=O)O)CCC56C)C4(C)CO)OCC(O)C3O)C2O)C(O)C1OC(C)=O (centres undefined)	.	.	.	-5*
CCc1ccc(NC(=O)c2ccc(C3SCC(=O)N3CCc3ccccc3)cc2)cc1 (centres undefined)	-0.21	.	.	.
Cc1ccccc1NC(=O)c1cccc(N2C(=O)C3C4CCC(C4)C3C2=O)c1 (centres undefined)	-0.41	.	.	0.25
CCN1C(=O)N(c2cccc3ccccc23)C(C)=CC1(C)C	-0.78	.	.	-5.7*
C=CCn1c(SCC(=O)Nc2sccc2C(N)=O)nc2sc(CC)cc2c1=O	-3.5*	.	.	0.018
CN(CC1CCCO1)S(=O)(=O)c1ccc(C(=O)Nc2nc3cc4c(cc3s2)OCO4)cc1 (centres undefined)	.	-1.3	-0.46	.
COc1cccc(N(CC(=O)NCCSc2ccc(Cl)cc2)S(C)(=O)=O)c1	-0.36	.	.	-5.5*
O=C(NC(=S)N1CCN(c2c(Cl)cccc2[N+](=O)[O-])CC1)c1cccs1	0.24	.	.	-4.3*
C(=C\c1ccccc1)/CSc1nnc(-c2ccccc2)n1Cc1ccco1	-2.2	.	.	-5.8*
COc1ccc(S(=O)(=O)N(CC(=O)N2CCOCC2)Cc2ccccc2)cc1C	-0.48	.	.	-0.14
O=C(CSc1nnc(-c2ccco2)n1Cc1ccccc1)OC1CCCCC1	-1.3	0.59	1.8	-6.2*
Cn1c(=O)n(Cc2ccccc2)c(=O)c2c1nc1n2CCCN1C1CCCCC1	.	0.065	1.4	.
CCn1nc(C(=O)Nc2cccc3ccccc23)c(Cl)c1Cl	0.19	.	.	-5.7*
O=C(NC(Cc1ccccc1)C(=O)OCC(=O)N1CCc2ccccc21)c1ccco1 (centres undefined)	0.68	-1.5	2.1	-4.7*
O=C(NNC(=O)c1cc(O)c(O)c(O)c1)NC1CCCCC1	2	.	.	0.46
COC(=O)CNC(c1ccccc1Cl)c1cc(Br)ccc1NS(=O)(=O)c1ccc(C)cc1 (centres undefined)	-0.77	.	.	.
COc1cccc(-c2nnc3sc(-c4ccc(C)cc4)nn23)c1	.	0.89	0.16	.
CCc1cc(-c2n[nH]c(=S)n2Cc2ccccc2)cs1	-0.47	.	.	.
c1ccc(-c2cn3c(n2)-c2ccccc2C3)cc1	0.35	.	.	.
CCOC(=O)Cc1sc(N)nc1C	0.9	.	.	.
Cc1ccc2[nH]c3c(c2c1)CCC3=O	0.9	-0.77	0.79	-0.018
COc1ccc(Nc2nc3ccccc3nc2C)cc1	0.25	-0.31	-0.058	-3.8*
O=C(COC(=O)c1ccncc1)Nc1cccc(Cl)c1	0.21	.	.	-0.46
COC(=O)c1ccc(Cl)c(NS(=O)(=O)c2ccc3c(c2)OCCO3)c1	0.05	-0.17	0.012	-5.4*
CCCn1c(CCC(=O)Nc2ccccc2Cc2ccccc2)nc2cc(S(=O)(=O)N3CCOCC3)ccc21	0.52	.	.	-9.6*
SMILES	Pyk2 oligo antag	M1 antag	M1 ag	Cav32 inh
O=C(Nc1ccccc1-c1nnc(SCc2ccc(Cl)cc2)o1)c1ccccc1	-0.71	.	.	-4.2*
C[C@H]1CCC[C@@]2(O[C@@H](CCO)C[C@@H](O)[C@@H]2O)O1	.	.	.	1
CC1=C(C(=O)Nc2ccccc2)C(c2ccc(O)cc2)N2C(=O)CSC2=N1 (centres undefined)	-0.95	.	.	-2.4
CCn1c(CNc2ccc(Cl)cc2)nnc1SCc1ccc(Cl)cc1	-0.14	.	.	-3.5*
CCOC(=O)C1(C)NC(c2ccc(OC)cc2OC)C2C(=O)N(c3cccc(OC)c3)C(=O)C21 (centres undefined)	0.87	-0.0014	1.6	.
O=C(c1ccc2c(c1)OCCO2)C1CCN(C(=O)c2ccc(F)cc2)CC1	-0.9	0.3	-0.39	-1.1
CCc1nnc(NC(=O)CSc2nnc(CNc3cccc(Cl)c3)n2CC)s1	-0.03	.	.	-1.5
N#Cc1cccc(C(c2nnnn2C2CCCC2)N2CCC(Cc3ccccc3)CC2)c1 (centres undefined)	-4.4*	.	.	-7*
N#CCN1CCN(CCC(=O)Nc2ccc(OCc3ccccc3)cc2)CC1	2.3	.	.	1.4

High-throughput results (PubChem BioAssay)
